Columns and labels:
Details in all cases: Compound Concentration (nM):1000
ROCK2 = tested on: ROCK2
ROS1 = tested on: ROS1
[1] = tested on: RPS6KA4(Kin.Dom.1-N-terminal)
[2] = tested on: RPS6KA4(Kin.Dom.2-C-terminal)
[3] = tested on: RPS6KA5(Kin.Dom.1-N-terminal)
[4] = tested on: RPS6KA5(Kin.Dom.2-C-terminal)
[5] = tested on: T1, RSK1(Kin.Dom.1-N-terminal)
T1 construct: gene RPS6KA1

[6] = tested on: T2, RSK1(Kin.Dom.2-C-terminal)
T2 construct: gene RPS6KA1

[7] = tested on: T3, RSK2(Kin.Dom.1-N-terminal)
T3 construct: gene RPS6KA3

[8] = tested on: T4, RSK2(Kin.Dom.2-C-terminal)
T4 construct: gene RPS6KA3

[9] = tested on: T5, RSK3(Kin.Dom.1-N-terminal)
T5 construct: gene RPS6KA2

[10] = tested on: T6, RSK3(Kin.Dom.2-C-terminal)
T6 construct: gene RPS6KA2

[11] = tested on: T7, RSK4(Kin.Dom.1-N-terminal)
T7 construct: gene RPS6KA6

[12] = tested on: T8, RSK4(Kin.Dom.2-C-terminal)
T8 construct: gene RPS6KA6

S6K1 = tested on: T9, S6K1
T9 construct: gene RPS6KB1

SBK1 = tested on: SBK1
SGK2 = tested on: SGK2
SGK3 = tested on: SGK3
SGK = tested on: T10, SGK
T10 construct: gene SGK1

SIK2 = tested on: SIK2
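Further: KINOMEscan scanMAX binding as percent activity remaining versus control; lower means stronger binding.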

Row | SMILES | Percent Control (ROCK2) | Percent Control (ROS1) | Percent Control [1] | Percent Control [2] | Percent Control [3] | Percent Control [4] | Percent Control [5] | Percent Control [6] | Percent Control [7] | Percent Control [8] | Percent Control [9] | Percent Control [10] | Percent Control [11] | Percent Control [12] | Percent Control (S6K1) | Percent Control (SBK1) | Percent Control (SGK2) | Percent Control (SGK3) | Percent Control (SGK) | Percent Control (SIK2)
1 | Cc1cc(O)cc(C)c1/C=C/c1cncc(C(N)=O)c1 [GW435821X] | 100% | 86% | 100% | 98% | 100% | 100% | 100% | 100% | 100% | 96% | 100% | 100% | 96% | 100% | 100% | 100% | 100% | 84% | 100% | 53%
2 | C/C(Nc1ccc(S(N)(=O)=O)cc1)=C1/C(=O)Nc2ccccc21 [GW335962X] | 69% | 76% | 96% | 85% | 100% | 100% | 100% | 92% | 52% | 89% | 83% | 82% | 47% | 86% | 60% | 100% | 71% | 26% | 21% | 90%
3 | CCS(=O)(=O)c1ccc(OC)c(Nc2ncc(-c3cccc(F)c3)o2)c1 [GW621970X] | 100% | 90% | 100% | 94% | 100% | 100% | 100% | 100% | 100% | 83% | 100% | 100% | 100% | 100% | 93% | 100% | 100% | 98% | 100% | 63%
4 | Cl.O=C(Nc1ccc(Oc2ccc3[nH]c(NC(=O)c4ccccc4)nc3c2)cc1)Nc1cc(C(F)(F)F)ccc1F [GW709042A] | 85% | 67% | 100% | 77% | 100% | 88% | 100% | 100% | 100% | 90% | 100% | 100% | 99% | 100% | 52% | 100% | 100% | 90% | 100% | 100%
5 | COc1cccc(-c2c[nH]c3c(N/N=C/c4ccncc4)ncnc23)c1 [GW814408X] | 73% | 100% | 100% | 62% | 100% | 100% | 88% | 77% | 75% | 100% | 100% | 100% | 49% | 100% | 84% | 83% | 38% | 59% | 22% | 17%
6 | COc1cc(/C=N/Nc2ncnc3[nH]ncc23)ccc1O [GW578748X] | 33% | 96% | 100% | 5.5% | 100% | 91% | 100% | 100% | 72% | 93% | 100% | 100% | 45% | 100% | 40% | 16% | 40% | 7.1% | 1.5% | 83%
7 | Cl.O=S1CCN(Cc2ccc(-c3ccc4ncnc(Nc5ccc(OCc6ccccc6)c(F)c5)c4c3)o2)CC1 [GW576924A] | 94% | 100% | 100% | 100% | 100% | 100% | 100% | 100% | 100% | 100% | 100% | 100% | 97% | 100% | 97% | 100% | 100% | 78% | 100% | 81%
8 | CN(C)CCNC(=O)Nc1ccc(N(C)c2ccnc(Nc3ccc(CS(C)(=O)=O)cc3)n2)cc1.Cl [GW830900A] | 9.1% | 61% | 100% | 88% | 100% | 100% | 100% | 84% | 73% | 82% | 100% | 94% | 74% | 87% | 85% | 95% | 80% | 84% | 48% | 73%
9 | CC1=C(C(=O)Nc2ccc3[nH]ncc3c2)C(c2ccc(Cl)c(Cl)c2)CC(=O)N1 (centres unmarked) [GSK299115A] | 0.1% | 98% | 100% | 82% | 100% | 60% | 100% | 81% | 75% | 89% | 100% | 89% | 69% | 80% | 67% | 73% | 81% | 48% | 72% | 87%
10 | C[C@@H](Oc1cc(-n2cnc3ccc(OC4CCN(C)CC4)cc32)sc1C(N)=O)c1ccccc1Cl [GSK579289A] | 83% | 100% | 100% | 3.2% | 100% | 38% | 71% | 86% | 23% | 98% | 48% | 67% | 19% | 80% | 62% | 62% | 100% | 84% | 90% | 100%
11 | COC(=O)Nc1nc2ccc(Oc3ccc(NC(=O)Nc4cc(C(F)(F)F)ccc4F)cc3)cc2s1.Cl [GW693917A] | 86% | 95% | 100% | 80% | 100% | 100% | 99% | 94% | 98% | 86% | 65% | 91% | 76% | 79% | 54% | 100% | 80% | 78% | 87% | 68%
12 | O=C(Nc1n[nH]c2nc(-c3ccc(O)cc3)c(Br)cc12)C1CC1 [SB-725317] | 98% | 91% | 100% | 1.2% | 100% | 43% | 100% | 100% | 65% | 97% | 96% | 100% | 19% | 100% | 100% | 100% | 100% | 88% | 100% | 100%
13 | COc1ccc(COc2ccc(Cc3cnc(N)nc3N)cc2OC)cc1 [GW632580X] | 95% | 82% | 100% | 77% | 97% | 87% | 100% | 100% | 100% | 100% | 79% | 89% | 98% | 93% | 85% | 100% | 95% | 72% | 100% | 93%
14 | CN(C)c1cc2c(Nc3ccc4c(cnn4Cc4ccccc4)c3)ncnc2cn1 [GW282974X] | 96% | 100% | 93% | 89% | 100% | 92% | 97% | 100% | 95% | 100% | 100% | 93% | 75% | 74% | 95% | 100% | 99% | 99% | 98% | 71%
15 | COc1cc(C=NNc2ncnc3c2cnn3-c2ccccc2)ccc1O [GW513184X] | 88% | 99% | 100% | 82% | 100% | 85% | 100% | 100% | 88% | 71% | 100% | 100% | 90% | 100% | 100% | 100% | 66% | 85% | 50% | 61%
16 | NS(=O)(=O)c1ccc(N/N=C2\C(=O)Nc3ccc(C(=O)NCCc4c[nH]cn4)cc32)cc1 [GW300660X] | 40% | 100% | 100% | 80% | 100% | 100% | 100% | 100% | 54% | 100% | 100% | 100% | 45% | 100% | 76% | 100% | 100% | 12% | 26% | 100%
17 | O=C1Nc2ccc(C(=O)c3ccco3)cc2C1=Cc1cc(Cl)c(O)c(Cl)c1 [GW406108X] | 45% | 100% | 100% | 49% | 100% | 67% | 78% | 16% | 26% | 85% | 74% | 51% | 53% | 32% | 74% | 100% | 100% | 74% | 83% | 100%
18 | CC(C)COC(=O)c1ccc2c(c1)/C(=C/Nc1ccc(S(N)(=O)=O)cc1)C(=O)N2 [GW416981X] | 21% | 100% | 100% | 67% | 100% | 66% | 100% | 100% | 36% | 97% | 100% | 100% | 43% | 100% | 65% | 71% | 79% | 18% | 31% | 94%
19 | COc1ccc2c(-c3ccnc(Nc4cccc(OC(F)(F)F)c4)n3)cnn2n1 [GW810372X] | 100% | 96% | 100% | 100% | 100% | 87% | 100% | 100% | 95% | 90% | 100% | 99% | 99% | 100% | 87% | 100% | 100% | 79% | 100% | 100%

Source: paper PMC7826789 (International Journal of Molecular Sciences, 2021)
